Results as given in PubChem BioAssay (NCATS).
Records with an inconclusive call do not appear. The source made the active and inactive calls. Calls come from the whole dose curve; as a rule, active = well fitted curve in the direction sought with a large enough effect; inconclusive = small, poorly fitted or top-dose-only effect, or another doubt; inactive = no such curve, though single readings can be large; an effect the other way counts as inactive or inconclusive.

How the values were obtained:
[1] = target: Phospholipid hydroperoxide glutathione peroxidase GPX4 (Homo sapiens) (UniProt P36969); assay: Primary qHTS Assay for Inhibitors of Recombinant Selenoprotein Glutathione Peroxidase 4 (GPX4) (AID 1845192); note: nearly all actives have a fitted effect of over 65% in size; for activity change, negative = inhibition: series mostly up to about 50 µM; % is set by controls: 0 for no effect and ±100 for the full control effect
Procedure, shortened: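 GR-coupled readout: 100 nM GR, 1 mM GSH, 0.5 mM NADPH; NADPH fluorescence (ex 340/em 450 nm) read at t=0 and after 15 min RT. GPX4 200 nM, preincubated 30 min with compound; substrate 0.5 mM CHP.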

[2] = target: Luciferin 4-monooxygenase (Photinus pyralis) (UniProt P08659); assay: Primary firefly luciferase (FLuc) qHTS assay for identification of artifact compounds. (AID 1845220); note: nearly all actives have a fitted effect of over 60% in size;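 for activity change, negative = inhibition: series mostly up to about 54 µM; plate controls were DMSO vehicle for no effect and no enzyme for full effect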
Procedure, shortened: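 Reaction readout was CCD-imaged luminescence, taken 5 min after adding 10 nM purified firefly enzyme to compound-treated wells holding 10 uM luciferin and ATP in pH 7.6 buffer.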

[3] = Primary fluorescence-based thiol-reactive (MSTI) qHTS assay for identification of artifact compounds. (AID 1845221);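 note: series mostly up to about 54 µM; thiol-reactive compounds lower the probe fluorescence signal; nearly all actives have a fitted effect of over 65% in size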
Procedure, shortened: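 Probe: MSTI 4 uM, PBS pH 7.4, 2% DMSO. Incubation 1 h, RT, light-protected. Readout fluorescence 525/598 nm.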

[4] = tested on: Nanoluciferase (engineered Oplophorus gracilirostris luciferase); assay: Primary Nanoluciferase (NLuc) qHTS assay for identification of artifact compounds. (AID 1845222);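 note: NLuc secreted into diluted conditioned medium of S16 cells; series mostly up to about 54 µM; 0% = DMSO and -100% = no enzyme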
Procedure, shortened: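 Concentration-response data were obtained by luminescence after 5 min with Nano-Glo substrate at 1:100. The enzyme was diluted S16 NLuc-expressing cell medium, preincubated with compound for 15 min at RT. Curves were fitted with a 4-parameter Hill model.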

[5] = Primary redox qHTS assay for identification of artifact compounds. (AID 1845223);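 note: 0% = DMSO and 100% = reference compound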
Procedure, shortened: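 Amplex Red (25 uM) and HRP (250 mU/mL) in HBSS, with compounds for 15 min, then 250 uM DTT for 30 min, room temperature, dark. Fluorescence 525/598 nm read; normalized to DMSO and 10 uM DA3003; Hill fit.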

Sequence of Phospholipid hydroperoxide glutathione peroxidase GPX4 (Homo sapiens) (P36969 whole entry, looked up): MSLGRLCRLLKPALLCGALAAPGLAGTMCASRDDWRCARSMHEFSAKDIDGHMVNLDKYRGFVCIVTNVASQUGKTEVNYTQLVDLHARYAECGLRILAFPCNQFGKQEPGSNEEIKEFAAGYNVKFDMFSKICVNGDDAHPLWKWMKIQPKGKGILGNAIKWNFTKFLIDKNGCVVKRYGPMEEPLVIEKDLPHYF

COc1ccc(CNC(=O)c2cc(-c3cncc(C)c3)ncc2-c2nccs2)nc1OC
inactive: Potency [1] | Potency [2] | Potency [3] | Potency [4] | Potency [5]

CCOCc1nc2c(N)nc3ccccc3c2n1CC(C)(C)O
inactive: Potency [1] | Potency [2] | Potency [3] | Potency [4] | Potency [5]

CC1=C(C)C(=O)OC(C(C)C2CCC3C4C5OC5C5(O)CC(OC6OC(CO)C(OC7OC(C)C(O)C(O)C7O)C(O)C6O)CC(O)C5(C)C4CCC23C)C1 (stereo not given)
inactive: Potency [1] | Potency [2] | Potency [3] | Potency [4] | Potency [5]

O=C(O)c1ccc(CN2CCC(CN[C@@H]3C[C@H]3c3ccccc3)CC2)cc1
inactive: Potency [1] | Potency [2] | Potency [3] | Potency [4] | Potency [5]

CCN(CC)CCN(Cc1ccc(-c2ccc(C(F)(F)F)cc2)cc1)C(=O)Cn1c(SCc2ccc(F)cc2)nc(=O)c2c1CCC2
inactive: Potency [1] | Potency [2] | Potency [3] | Potency [4] | Potency [5]

O=S(=O)(NC1CCC(c2cc(F)ccc2F)(S(=O)(=O)c2ccc(Cl)cc2)CC1)C(F)(F)F (stereo not given)
inactive: Potency [1] | Potency [2] | Potency [3] | Potency [4] | Potency [5]

CC1(C(=O)O)CCCC2(C)C3CCC4CC3(CCC12)CC4=O (stereo not given)
inactive: Potency [1] | Potency [2] | Potency [3] | Potency [4] | Potency [5]

COC(=O)CC(O)CC(O)/C=C/c1c(C)ccc2c1C(O)CC(C)C2 (stereo not given)
inactive: Potency [1] | Potency [2] | Potency [3] | Potency [4] | Potency [5]

C=C(C)C1CCC2(C(=O)O[C@@H]3O[C@H](CO[C@@H]4O[C@H](CO)[C@@H](O)[C@H](O)[C@H]4O)[C@@H](O)[C@H](O[C@@H]4O[C@@H](C)[C@H](O)[C@@H](O)[C@H]4O)[C@H]3O)CCC3(C(=O)O)C(CCC4C5(C)CCC(O)C(C)(C)C5CCC43C)C12 (stereo not given in full)
inactive: Potency [1] | outcome [2] inactive [at 11.6 µM] | activity change, negative = thiol reactive [3] 301% [at 11.5 µM] | activity, negative = inhibition [4] 0% [at 11.6 µM] | redox activity (% of DA3003) [5] 10.3% [at 11.5 µM]

CCOCc1cc(OC)c(-c2ccc(C[C@H](NC(=O)c3c(F)cccc3F)C(=O)O)cc2)c(OC)c1
inactive: Potency [1] | Potency [2] | Potency [3] | Potency [4] | Potency [5]

C=C(C)C1CC[C@]2(C(=O)O)CC[C@]3(C(=O)O)[C@H](CCC4[C@@]5(C)CC[C@H](O)C(C)(C)C5CC[C@]43C)C12 (stereo not given in full)
inactive: Potency [1] | Potency [2] | Potency [3] | Potency [4] | Potency [5]

CC1=C2C(O)C(=O)OC(c3ccoc3)C2(C)CCC1O (stereo not given)
inactive: Potency [1] | Potency [2] | Potency [3] | Potency [4] | Potency [5]

O=S(=O)(c1ccccc1)c1cnc2c(N3CCNCC3)cccc2c1
inactive: Potency [1] | Potency [2] | Potency [3] | Potency [4] | Potency [5]

NC(=O)c1cnc(NCCc2ccc(O)c(Cl)c2)nc1NCc1ccccc1
inactive: Potency [1] | Potency [2] | Potency [3] | Potency [4] | Potency [5]

CCOC(=O)C(CCc1ccccc1)NC(C)C(=O)N1C(=O)N(C)CC1C(=O)O (stereo not given)
inactive: Potency [1] | Potency [2] | Potency [3] | Potency [4] | Potency [5]

CC(=O)C1=CCC2C3CCC4CC(O[C@@H]5O[C@H](CO)[C@@H](O[C@@H]6O[C@@H](C)[C@H](O)[C@@H](O)[C@H]6O)[C@H](O)[C@H]5O[C@@H]5O[C@H](CO)[C@@H](O)[C@H](O)[C@H]5O)CCC4(C)C3CCC12C (stereo not given in full)
inactive: Potency [1] | Potency [2] | Potency [3] | Potency [4] | Potency [5]

C=C1C(=O)O[C@H]2[C@H]1CC/C(C)=C/CC[C@@]1(C)O[C@@H]21
inactive: Potency [1] | Potency [2] | Potency [3] | Potency [4] | Potency [5]

O=C1NC(Cc2c[nH]c3ccccc23)C(=O)NC1Cc1cnc[nH]1 (stereo not given)
inactive: Potency [1] | Potency [2] | Potency [3] | Potency [4] | Potency [5]

CC(C)CNCc1ccc(-c2ccccc2S(=O)(=O)N2CCCC2)cc1
inactive: Potency [1] | Potency [2] | Potency [3] | Potency [4] | Potency [5]

CC(NC(=O)C(O)C(C)C)C(=O)NC1C(=O)N(C)CCc2ccccc21 (stereo not given)
inactive: Potency [1] | Potency [2] | Potency [3] | Potency [4] | Potency [5]

C[C@@H]1O[C@@H](O[C@H]2[C@H](O[C@H]3[C@H](O)[C@@H](C(=O)O)O[C@@H](O[C@H]4CC[C@@]5(C)C(CC[C@]6(C)C5CC[C@]57OC[C@@]8(CCC(C)(C)CC85)[C@H](O)C[C@]76C)C4(C)C)[C@@H]3O[C@@H]3O[C@H](CO)[C@@H](O[C@@H]4OC[C@@H](O)[C@H](O)[C@H]4O)[C@H](O)[C@H]3O)O[C@H](CO)[C@H](O)[C@@H]2O)[C@H](O)[C@H](O)[C@H]1O (stereo not given in full)
inactive: outcome [1] inactive [at 9.73 µM] | activity change, negative = inhibition [2] 0.267% [at 11.6 µM] | activity change, negative = thiol reactive [3] 330% [at 11.5 µM] | activity, negative = inhibition [4] 0% [at 11.6 µM] | redox activity (% of DA3003) [5] 15% [at 11.5 µM]

COc1ccc(C2=N[C@@H](c3ccc(Cl)cc3)[C@@H](c3ccc(Cl)cc3)N2C(=O)N2CCNC(=O)C2)c(OC(C)C)c1
inactive: Potency [1] | Potency [2] | Potency [3] | Potency [4] | Potency [5]

N#Cc1ccc2[nH]cc(CCCCN3CCN(c4ccc5oc(C(N)=O)cc5c4)CC3)c2c1
inactive: Potency [1] | Potency [2] | Potency [3] | Potency [4] | Potency [5]

CC(=O)N[C@H]1[C@H](O[C@H]2CC[C@@]3(C)C(CC[C@]4(C)C3CC=C3C5CC(C)(C)CC[C@]5(C(=O)O)[C@H](O)C[C@]34C)C2(C)C)O[C@H](CO[C@@H]2OC[C@H](O)[C@H](O)[C@H]2O[C@@H]2OC[C@@H](O)[C@H](O)[C@H]2O)[C@@H](O)[C@@H]1O (stereo not given in full)
inactive: Potency [1] | activity change, negative = inhibition [2] -1.17% [at 11.6 µM] | activity change, negative = thiol reactive [3] 85% [at 11.5 µM] | activity, negative = inhibition [4] 0% [at 11.6 µM] | redox activity (% of DA3003) [5] 8.12% [at 11.5 µM]
